# Assay outcomes: PubChem BioAssay, Broad Institute
# This is a sample that favours compounds with a hit; in the whole collection about 3.4% have one here.
# HSF-1 act: increases HSF-1 driven luciferase reporter signal; NIH3T3-HGL HSF-1 luciferase reporter, MG132, 8 h; 100% = twice DMSO control signal; activation, % at 9 µM; actives 1.7% (n = 300,000); AID 504408;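 active means mean replicate activation of at least 50% with a set share of replicates each reaching 50%; inconclusive means only one of those two conditions met; inactive means mean below 50% and too few replicates reaching it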;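 further: 0% = median of the neutral control wells and 100% = twice that signal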
# Vif imaging: HIV Vif inhibition | actives 0.35% (n = 340,000) | HEK293T cells, Vif self-association by quenched fluorescence, imaging, 24 h | inhibition, % at 7.49 µM | AID 602346; in the data active means inhibition above about 50%, passing the limit was not always enough; inconclusive means no clear call, values can overlap the other calls; inactive means below about 31%
# HSF1 inh: HSF1 inhibition; NIH3T3-HGL HSE-luciferase, MG132-induced, luminescence 8 h; active compounds read low; activity change, negative = inhibition, % at 7.5 µM (by protocol); actives 0.77% (n = 300,000);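 active means more than half of replicate wells show activity change below -50%, luminescence cut by over half; inconclusive means some wells, but at most half, below -50%; inactive means no replicate well below -50%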;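 further: luciferase reports HSF-1 transcriptional activity via heat shock element; 0% = median of DMSO wells and -100% = zero luminescence signal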
# esBAF inh: inhibitors of esBAF chromatin remodeling in mouse ES cells. Bmi1-luciferase knock-in reporter, 24 h; 100% = twice the neutral-well signal. actives 2% (n = 350,000). reporter increase, % at 12.5 µM; in the data active means activation above about 40%; inconclusive means no clear call, values can overlap the other calls;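 further: 0% = median of the plate's neutral control wells and 100% = double that signal; a rise in the Bmi1 reporter signal indicates esBAF inhibition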
# * marks the source's active call; other numbers are inactive results; i = inactive; u = inconclusive; x = not tested or not shown.
SMILES,HSF-1 act,Vif imaging,HSF1 inh,esBAF inh
N/C(=N\OC(=O)c1ccccc1Cl)c1cccc([N+](=O)[O-])c1,33.2,2.9,24.2,10.5
Cc1noc(C)c1S(=O)(=O)Nc1ccc2c(c1)C(=O)N([C@@H](C)CO)C[C@@H](C)[C@@H](CN(C)S(=O)(=O)c1c(C)noc1C)OCCCC[C@@H](C)O2,x,x,x,-3.1
COc1ccc(CCNC(=O)c2ccc(CNS(=O)(=O)c3cccc(Cl)c3)cc2)cc1OC,59.9*,-3.5,19.8,x
Cc1ccc(SCCC(=O)N2CCC(C)CC2)cc1,58.2*,-3.1,19.7,59.0*
CCCc1cc(=O)oc2cc(C)c(CN3CCCC3)c(O)c12,63.5*,6.9,37.4,9.1
CC(C)(C)C(=O)O/N=C(\N)COc1cccc(Cl)c1,25.7,-0.5,23.5,81.1*
COc1ccccc1-c1nn2c(-c3ccco3)nnc2s1,61.8*,-1.2,44.4,65.1*
CCCNC(=O)N[C@@H]1CC[C@@H](CCNS(=O)(=O)c2cccc(F)c2)O[C@H]1CO,x,x,x,3.7
COc1ccc(/C=C(/C#N)c2cccnc2)cc1OC,-16.7,-2.4,-21.8,5.1
CN1c2ccc(C3=CCCCC3)cc2[C@@H]2[C@@H](CCN2S(=O)(=O)c2ccccc2)[C@@H]1CO,x,x,x,5.2
Oc1ccccc1C1=NC(c2ccccc2)NC(c2ccccc2)C1 (centres undefined),x,20.8,x,-1.8
COc1ccc2c(n1)Sc1nc3ccccc3nc1N2,55.1*,i,27.0,23.4
CS(=O)(=O)Nc1ccc2c(c1)[C@@H]1C[C@@H](CC(=O)NCc3ccccc3F)O[C@H](CO)[C@@H]1O2,x,x,x,1.9
COc1ccc(NC(=O)N(C)C[C@@H]2OCCCC[C@@H](C)Oc3ccc(NC(=O)c4ccncc4)cc3C(=O)N([C@H](C)CO)C[C@H]2C)cc1,x,x,x,-0.7
CCOc1cc(/C=C2\CCCc3c2nc2ccccc2c3C(=O)O)ccc1OC,56.4*,26.5,17.9,9.3
Cc1ccc(N(Cc2ccccc2)C(=O)c2cccc(S(=O)(=O)N3CC(C)OC(C)C3)c2)cc1 (centres undefined),30.5,-14.8,26.7,63.8*
Cc1ccccc1C(=O)Nc1nnc(CC(=O)N/N=C/c2ccco2)s1,-84.7,-0.3,-79.5*,x
CCc1ccccc1N(CC(=O)N1CCCCCC1)S(C)(=O)=O,-2.3,-6.1,1.0,6.6
c1ccc(CSCc2cn3ccccc3n2)cc1,47.8,13.5,22.5,70.5*
O=C(NCC[C@H]1CC[C@@H](NC(=O)C2CCC2)[C@@H](CO)O1)c1ccc(F)cc1,x,x,x,-3.9
COc1ccc2cc(-c3nc4ccccc4n3C)c(=O)oc2c1,43.5,-6.0,11.2,87.0*
CCc1ccc(OCC(=O)O/N=C(\N)c2ccncc2)c(Br)c1,42.5,-0.6,29.9,95.5*
CCCC(=O)Nc1ccc2c(c1)OC[C@@H](C)N(C(=O)CC1CC1)C[C@@H](C)[C@@H](OC)CN(C)C2=O,x,x,x,-1.4
O=c1cc(-c2ccc(Cl)cc2)[nH][nH]1,-9.1,57.4*,5.6,-14.9
CCN(CCCNS(=O)(=O)c1ccc2c(c1)CCN2C(C)=O)c1cccc(C)c1,68.6*,-2.3,44.1,-6.4
SMILES,HSF-1 act,Vif imaging,HSF1 inh,esBAF inh
CN(c1ccccc1)S(=O)(=O)c1nnc(NC(=O)COc2ccccc2)s1,-9.5,-0.6,-1.2,-2.9
O=S(=O)(c1cccc(-c2nnc(SCc3nc4ccccc4s3)o2)c1)N1CCOCC1,53.7*,x,53.9,-10.1
Nc1nc2c(-c3ccc(Br)cc3)nnn2c2ccccc12,55.5*,0.2,16.2,15.8
O=C(c1cc(COc2ccc(F)c(F)c2)on1)N1CCSCC1,30.9,8.8,16.2,51.0*
COc1cccc(C(=O)Nc2cccc3cccnc23)c1OC,17.3,-5.7,7.3,43.0*
Cc1ccc(/C=N/Nc2nc3ccccc3[nH]2)s1,452.0*,-9.1,439.6,x
C[C@@H]1CN([C@H](C)CO)C(=O)Cc2cc(NS(=O)(=O)c3ccc(Cl)cc3)ccc2O[C@H]1CN(C)Cc1ccc(C(=O)O)cc1,x,x,x,5.5
O=C(CCCOC(=O)c1ccc(O)cc1)c1ccccc1,x,3.5,x,43.0*
CC(C)N1CCc2c(sc(NC(=O)c3ccc([N+](=O)[O-])o3)c2C(N)=O)C1,110.5*,-2.5,64.5,-73.6
CCc1ccccc1N(CC(=O)N1CCCC1)S(C)(=O)=O,-65.3,-3.3,-56.3*,2.1
C[C@H](CO)N1C[C@H](C)[C@@H](CN(C)C(=O)Nc2ccccc2)Oc2ccc(NC(=O)Nc3ccc(F)cc3)cc2CC1=O,x,x,x,2.2
O=C(NCCc1nc2ccccc2[nH]1)/C(=C/c1ccco1)NC(=O)c1ccccc1Br,-4.0,-5.7,-6.8,-4.6
O=C(Nc1ccc(Cl)cc1Cl)c1csc(-c2cccnc2)n1,33.1,-4.4,8.4,63.8*
O=C(COc1ccccc1)Nc1ccc(S(=O)(=O)Nc2ncccn2)cc1,-5.8,-0.7,-6.6,x
CCCCNC(=O)C(c1ccc(OCC(=O)OC)c(C(=O)OC)c1)N(CCc1c[nH]c2ccccc12)C(=O)CCCCCN1C(=O)NC(c2ccc(-c3ccccc3)cc2)C(C(=O)OCc2ccccc2)=C1C (centres undefined),-84.1,x,-79.9*,x
Cc1ccc2c(c1)COc1c3ccc(C(=O)O)cc3nn1-2,-33.3,x,-32.2,1.8
COc1ccc(N=c2oc3ccc(OC)cc3cc2-c2nc3ccccc3[nH]2)cc1,57.7*,20.7,31.5,60.3*
C[C@@H]1CCCCO[C@H](CN(C)Cc2ccc(C(=O)O)cc2)[C@H](C)CN([C@@H](C)CO)C(=O)c2cc(NC(=O)Nc3ccc(F)cc3)ccc2O1,x,x,x,-1.5
Cc1cc(C)cc(NC(=S)Nc2ccccn2)c1,-4.0,-14.6,11.6,x
NC1=NC2(CCCC2)n2c(nc3ccccc32)N1,10.3,4.0,-1.4,-8.9
O=C(NCCc1ccccc1)c1n[nH]c2ccccc12,59.4*,-7.3,35.0,24.3
Fc1ccc(-c2nn3c(C4COc5ccccc5O4)nnc3s2)cc1 (centres undefined),6.6,-3.4,4.3,42.2*
CCN(C[C@@H]1[C@@H](c2ccccc2)[C@H](CO)N1Cc1cccnc1)C(C)=O,x,x,x,0.3
O=C1CN(C(=O)CNC(=O)c2cccc(Cl)c2)c2ccccc2N1,-0.5,10.1,-4.6,x
C[C@H](CO)N1C[C@H](C)[C@H](CN(C)Cc2ccncc2)Oc2c(NC(=O)C3CC3)cccc2C1=O,x,x,x,2.3
SMILES,HSF-1 act,Vif imaging,HSF1 inh,esBAF inh
CC(C)NC(=O)N(C)C[C@H]1Oc2ncc(C#CC3(O)CCCC3)cc2C(=O)N([C@@H](C)CO)C[C@@H]1C,x,x,x,-5.0
COc1ccccc1C(=O)N(C)c1nnc(-c2ccccc2)s1,48.0,-6.5,24.4,49.2*
O=C(NC(N1CCOCC1)C(Cl)(Cl)Cl)c1ccc(Br)cc1 (centres undefined),2.1,x,-5.8,x
Cc1ccccc1Nc1cc2ccccc2c(=O)[nH]1,23.6,1.2,11.3,x
Cn1c(NCCc2ccncc2)nc2cc(-c3ccccc3)sc2c1=O,x,13.5,x,56.4*
Cn1c(=O)c2c(nc(Oc3ccc(-c4ccccc4)cc3)n2C)n(C)c1=O,-5.9,x,-12.8,47.6*
CC1CCC(NC(=O)CCC(=O)N2CC(C)Oc3ccccc32)CC1 (centres undefined),0.4,12.7,0.9,55.1*
Nc1ccc2cccc(O)c2c1,x,-14.1,x,33.2
